Hits are enriched below; roughly 4.1% of the tested compounds scored in any of these assays.
TRPM1 prom inh – inhibitors of MITF-dependent TRPM1 promoter reporter, primary screen, cell-based, SK-MEL-5, single point, luciferase; inhibition, % at 12.5 µM; 330,000 tested, 0.83% active; SK-MEL-5 TRPM1 promoter luciferase, 24 h;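 active = mean inhibition across replicates of 60% or more, whatever share of single replicates reaches that level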
TROY signal inh – inhibitors of TROY-driven NF-kB signaling, primary screen, Q293 LMP1-TROYcd cells, NF-kB luciferase, uHTS; Q293 LMP1-TROYcd NF-kB luciferase reporter, 4 h; inhibition, % at 10 µM; 360,000 tested, 0.98% active; AID 1347056, 2019;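 active = compounds whose plate-normalised and pattern-corrected inhibition of the luciferase reporter signal at the single screening dose is 50% or more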
Shn3 3UTR inh – reduction of Shn3 3'UTR firefly luciferase signal, primary screen, Schnurri-3 inhibitor project, cell-based, Clone20 osteoblasts, set 2 | 360,000 tested, 0.52% active | Clone20 osteoblast Shn3 3'UTR firefly luciferase, 24 h | inhibition, % at 12.5 µM;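 active = mean inhibition of at least 75% with every replicate also reaching 75%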;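 also: 0% = median of neutral control wells and 100% = pilot-screen positive control compound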
Peg3 prom inh-1 – Peg3 promoter-driven luciferase inhibitors, primary screen, cell-based, HeLa, luciferase luminescence; HeLa PEG-Prom luciferase reporter, overnight; 360,000 tested, 1.7% active; inhibition, % at 20 µM;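 active = inhibition of at least 50% at 20 µM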
TWEAK Fn14 block – inhibitors of TWEAK-Fn14 signaling, primary screen, luciferase reporter cells, uHTS. inhibition, % at 10 µM. 360,000 tested, 2% active. TWEAK-stimulated Fn14 reporter cells, luciferase luminescence, 8 h; in the data active = inhibition above about 50%
EBV LMP1 NFkB – EBV LMP1-driven NF-kappaB luciferase reporter inhibitors, primary screen, cell-based, luminescence, single point; LMP1-induced NF-kappaB luciferase reporter cells; inhibition, % at 12.5 µM; 350,000 tested, 0.69% active; AID 504558, 2011; in the data active = inhibition above about 41%;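 also: 0% = neutral control wells and 100% = reference inhibitor control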
Peg3 prom inh-2 – Peg3 promoter reporter inhibitors, retest, confirmation, cell-based, HeLa, luciferase reporter, single concentration; 1,300 tested, 84% active; shares compounds with Peg3 prom inh-1; HeLa PEG-Prom luciferase reporter, luminescence, overnight; AID 602417, 2012; inhibition, % at 20 µM;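 active = at 20 µM dose, 40% or more inhibition averaged across four replicates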
* = called active by the depositor; ! = repeats disagree.

What do the screens show for `COC(=O)c1ccc(CNCC(O)COc2ccc(-c3ccccc3)cc2)cc1` (centres undefined)?
TRPM1 prom inh: -11; TROY signal inh: -8; Shn3 3UTR inh: 4; Peg3 prom inh-1: -16; TWEAK Fn14 block: 7; EBV LMP1 NFkB: 3

How did Cc1ccc(-n2cc(CNCCCn3ccnc3C)c(-c3ccc(F)cc3)n2)cc1 do in these assays?
TRPM1 prom inh: 72*; TROY signal inh: -33; Shn3 3UTR inh: 82; Peg3 prom inh-1: 112*; TWEAK Fn14 block: 1; EBV LMP1 NFkB: -54; Peg3 prom inh-2: 98*

Results for Cc1c(N=Cc2nc3ccccc3[nH]2)c(=O)n(-c2ccccc2)n1C ?
TRPM1 prom inh: -5; TROY signal inh: -34; Shn3 3UTR inh: -17; Peg3 prom inh-1: -12; TWEAK Fn14 block: -16; EBV LMP1 NFkB: -8

How did Cc1ccc(-n2nc3c(N4CCC(C(=O)N5CCCCCC5)CC4)nnc(C)c3c2C)cc1 do in these assays?
TRPM1 prom inh: -9; TROY signal inh: 22; Shn3 3UTR inh: 14; Peg3 prom inh-1: 30; TWEAK Fn14 block: -28; EBV LMP1 NFkB: -13

Results for CCOC(=O)c1cccc(NC(=O)c2ccc3c(c2)OCO3)c1 ?
TRPM1 prom inh: -53; TROY signal inh: -32; Shn3 3UTR inh: -33; Peg3 prom inh-1: -189; TWEAK Fn14 block: -31; EBV LMP1 NFkB: -20

Results for CCC(=O)NC(c1ccc(OC)cc1)c1cc(Cl)c2cccnc2c1O (centres undefined) ?
TRPM1 prom inh: 50; TROY signal inh: -13; Shn3 3UTR inh: 60; Peg3 prom inh-1: 48; TWEAK Fn14 block: 9; EBV LMP1 NFkB: 38

What do the screens show for `COc1ccc(C(=O)NC(=O)Nc2cc(C)ccn2)cc1`?
TRPM1 prom inh: 70*; TROY signal inh: 79*; Shn3 3UTR inh: 24; Peg3 prom inh-1: 72*; TWEAK Fn14 block: 97*; EBV LMP1 NFkB: 68*; Peg3 prom inh-2: 38

Results for CCOc1cc(/C=N/N=C(N)N)ccc1OCc1ccc(Cl)cc1 ?
TRPM1 prom inh: 90*; TROY signal inh: -14; Shn3 3UTR inh: 95*; Peg3 prom inh-1: 99*; TWEAK Fn14 block: 10; EBV LMP1 NFkB: 5; Peg3 prom inh-2: 97*

Results for Cc1cccc(/C=C2/Sc3ccc(C(=O)NCCN4CCCC4)cc3NC2=O)c1 ?
TRPM1 prom inh: 89*; TROY signal inh: -3; Shn3 3UTR inh: -3; Peg3 prom inh-1: 94*; TWEAK Fn14 block: -10; EBV LMP1 NFkB: -6; Peg3 prom inh-2: 100*

Results for Cc1ccc(S(=O)(=O)N2CCCCC2)cc1C(=O)NCc1ccc(S(N)(=O)=O)cc1 ?
TRPM1 prom inh: -1; TROY signal inh: -11; Shn3 3UTR inh: 5; Peg3 prom inh-1: 15; TWEAK Fn14 block: -2; EBV LMP1 NFkB: -6

Results for COc1ccc(NS(=O)(=O)c2cccc(NC(=O)CCC(=O)c3cccs3)c2)cc1 ?
TRPM1 prom inh: 9; TROY signal inh: -16; Shn3 3UTR inh: -12; Peg3 prom inh-1: 11; TWEAK Fn14 block: 1; EBV LMP1 NFkB: -9

How did Cc1cc(C)c(S(=O)(=O)ON2C(=O)c3ccccc3C2=O)cc1C do in these assays?
TRPM1 prom inh: 31; TROY signal inh: 16; Shn3 3UTR inh: 70; Peg3 prom inh-1: 70*; TWEAK Fn14 block: 0; EBV LMP1 NFkB: -18; Peg3 prom inh-2: 41*

How did O=C(CSC1=NS(=O)(=O)c2ccccc2N1)Nc1nccs1 do in these assays?
TRPM1 prom inh: -3; TROY signal inh: -12; Shn3 3UTR inh: 0; Peg3 prom inh-1: -5; TWEAK Fn14 block: 12; EBV LMP1 NFkB: -4

How did CN(C)c1ccc(Nc2nc(N)c3ccccc3n2)cc1 do in these assays?
TRPM1 prom inh: 53; TROY signal inh: 67*; Shn3 3UTR inh: 23; Peg3 prom inh-1: 63*; TWEAK Fn14 block: 95*; EBV LMP1 NFkB: 70*; Peg3 prom inh-2: 65*

How did Cc1cc(N2CCOCC2)ccc1/C=C\[N+](=O)[O-] do in these assays?
TRPM1 prom inh: 59; TROY signal inh: 50*; Shn3 3UTR inh: 39; Peg3 prom inh-1: 102*; TWEAK Fn14 block: 70*; EBV LMP1 NFkB: -8

Screening data as filed in PubChem.
